About 2,000 (36%) of roughly 5,500 compounds were called active. About 18% were inconclusive and are not listed. Rule as the data show it: active = normalized growth mostly below about 0.91 (no sharp cut-off); inconclusive = no clear call, values can overlap the other calls; inactive = mostly above about 0.92. This is one part of the list.
Experiment: chemical genetic growth profiling, strain panel (AID 1159580);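 also: tested at 20 µM; growth read once vehicle control cultures reached saturation at 30 °C; 1 = growth at the plate median or of vehicle wells; lower values mean less growth of the strain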
Conditions: S. cerevisiae deletion strains, growth OD
[1] = locus YAR019C, strain CDC15, hits give low values
[2] = locus YBL105C, strain PKC1, hits give low values
[3] = locus YBR135W, strain CKS1, hits give low values
[4] = locus YBR136W, strain MEC1, hits give low values
[5] = locus YBR160W, strain CDC28, hits give low values
[6] = locus YDL017W, strain CDC7, hits give low values
[7] = locus YDL028C, strain MPS1, hits give low values
[8] = locus YDL101C, strain DUN1, hits give low values
[9] = locus YDL108W, strain KIN28, hits give low values
[10] = locus YDL132W, strain cdc53, hits give low values
[11] = locus YDL214C, strain PRR2, hits give low values
[12] = locus YDR052C, strain DBF4, hits give low values
[13] = locus YDR054C, strain cdc34, hits give low values
[14] = locus YDR226W, strain ADK1, hits give low values
[15] = locus YDR477W, strain SNF1, hits give low values
[16] = locus YER123W, strain YCK3, hits give low values
[17] = locus YER133W, strain GLC7, hits give low values
[18] = locus YFL009W, strain cdc4, hits give low values
[19] = locus YFL029C, strain CAK1, hits give low values
[20] = locus YFR003C, strain YPI1, hits give low values
[21] = locus YFR019W, strain FAB1, hits give low values
[22] = locus YFR028C, strain CDC14, hits give low values
[23] = locus YGR040W, strain KSS1, hits give low values
[24] = locus YGR052W, strain FMP48, hits give low values
[25] = locus YGR092W, strain DBF2, hits give low values
[26] = locus YHR030C, strain SLT2, hits give low values
[27] = locus YHR079C, strain IRE1, hits give low values
[28] = locus YHR082C, strain KSP1, hits give low values
[29] = locus YHR205W, strain SCH9, hits give low values
[30] = locus YIL147C, strain SLN1, hits give low values
[31] = locus YJL095W, strain BCK1, hits give low values
[32] = locus YJL128C, strain PBS2, hits give low values
[33] = locus YJL157C, strain FAR1, hits give low values
[34] = locus YJR016C, strain ILV3, hits give low values
[35] = locus YJR066W, strain TOR1 (second series), hits give low values
[36] = locus YJR066W, strain TOR1, hits give low values
[37] = locus YKL048C, strain ELM1, hits give low values
[38] = locus YKL067W, strain YNK1, hits give low values
[39] = locus YKL101W, strain HSL1, hits give low values
[40] = locus YKL193C, strain SDS22, hits give low values
[41] = locus YKL203C, strain TOR2, hits give low values
[42] = locus YLR113W, strain HOG1, hits give low values
[43] = locus YLR133W, strain CKI1, hits give low values
[44] = locus YLR403W, strain SFP1, hits give low values
[45] = locus YML070W, strain DAK1, hits give low values
[46] = locus YMR001C, strain CDC5, hits give low values
[47] = locus YMR205C, strain PFK2 (second series), hits give low values
[48] = locus YMR277W, strain FCP1, hits give low values
[49] = locus YNL006W, strain LST8, hits give low values
[50] = locus YNL020C, strain ARK1, hits give low values
[51] = locus YNL161W, strain CBK1, hits give low values
[52] = locus YNL183C, strain NPR1, hits give low values
[53] = locus YNL207W, strain RIO2, hits give low values
[54] = locus YNL222W, strain SSU72, hits give low values
[55] = locus YNL307C, strain MCK1 (second series), hits give low values
[56] = locus YOL078W, strain AVO1, hits give low values
[57] = locus YOL136C, strain PFK27, hits give low values
[58] = locus YOR061W, strain CKA2, hits give low values
[59] = locus YOR119C, strain RIO1, hits give low values
[60] = locus YOR231W, strain MKK1, hits give low values
[61] = locus YOR329C, strain SCD5, hits give low values
[62] = locus YPL031C, strain PHO85, hits give low values
[63] = locus YPL153C, strain RAD53, hits give low values
[64] = locus YPL204W, strain HRR25, hits give low values
[65] = locus YPL209C, strain IPL1, hits give low values
[66] = locus YPL256C, strain CLN2, hits give low values
[67] = locus YPR025C, strain CCL1, hits give low values
[68] = locus YPR106W, strain ISR1, hits give low values
[69] = locus YPR111W, strain DBF20, hits give low values
[70] = strain NNK1, hits give low values
[71] = strain TSCII, hits give low values

Measured: normalized growth

Cc1ccc(NNC(=O)c2cccs2)cc1Cl
inactive: [1] 0.969 | [2] 0.969 | [3] 0.971 | [4] 0.974 | [5] 0.957 | [6] 0.979 | [7] 0.972 | [8] 0.968 | [9] 0.967 | [10] 0.975 | [11] 0.964 | [12] 0.976 | [13] 0.966 | [14] 0.96 | [15] 0.974 | [16] 0.897 | [17] 0.966 | [18] 0.976 | [19] 0.966 | [20] 0.976 | [21] 0.958 | [22] 0.964 | [23] 0.963 | [24] 1.01 | [25] 0.824 | [26] 0.943 | [27] 0.97 | [28] 1.03 | [29] 0.964 | [30] 0.98 | [31] 0.984 | [32] 0.963 | [33] 0.952 | [34] 0.975 | [35] 0.925 | [36] 1.03 | [37] 0.945 | [38] 0.953 | [39] 0.963 | [40] 0.968 | [41] 1.03 | [42] 0.876 | [43] 0.968 | [44] 0.929 | [45] 0.918 | [46] 0.979 | [47] 0.961 | [48] 0.974 | [49] 0.975 | [50] 0.963 | [51] 0.966 | [52] 0.979 | [53] 0.976 | [54] 0.961 | [55] 0.922 | [56] 0.972 | [57] 0.943 | [58] 0.894 | [59] 1.02 | [60] 0.914 | [61] 0.978 | [62] 0.964 | [63] 0.949 | [64] 0.959 | [65] 0.967 | [66] 0.948 | [67] 0.969 | [68] 0.973 | [69] 0.962 | [70] 0.991 | [71] 0.972

O=C(NNc1ccc(F)cc1F)c1sccc1Cl
active: [42] 0.858
inactive: [1] 0.974 | [2] 0.96 | [3] 0.978 | [4] 0.971 | [5] 0.971 | [6] 0.968 | [7] 0.975 | [8] 0.961 | [9] 0.977 | [10] 0.969 | [11] 0.924 | [12] 0.971 | [13] 0.957 | [14] 0.968 | [15] 0.927 | [16] 0.841 | [17] 0.952 | [18] 0.975 | [19] 0.962 | [20] 0.978 | [21] 0.916 | [22] 0.977 | [23] 0.912 | [24] 1 | [25] 0.879 | [26] 0.903 | [27] 0.96 | [28] 0.987 | [29] 0.925 | [30] 0.968 | [31] 0.939 | [32] 0.967 | [33] 0.926 | [34] 0.976 | [35] 0.86 | [36] 1.01 | [37] 0.927 | [38] 0.952 | [39] 0.913 | [40] 0.976 | [41] 0.985 | [43] 0.926 | [44] 0.917 | [45] 0.904 | [46] 0.974 | [47] 0.963 | [48] 0.984 | [49] 0.989 | [50] 0.939 | [51] 0.974 | [52] 0.956 | [53] 0.975 | [54] 0.975 | [55] 0.858 | [56] 0.968 | [57] 0.908 | [58] 0.83 | [59] 0.994 | [60] 0.914 | [61] 0.97 | [62] 0.944 | [63] 0.92 | [64] 0.914 | [65] 0.967 | [66] 0.894 | [67] 0.978 | [68] 0.957 | [69] 0.953 | [70] 0.967 | [71] 0.97

Cc1cc(Cl)ccc1NNC(=O)c1sccc1Cl
inactive: [1] 0.892 | [2] 0.912 | [3] 0.908 | [4] 0.9 | [5] 0.913 | [6] 0.915 | [7] 0.912 | [9] 0.907 | [10] 0.928 | [11] 0.869 | [13] 0.882 | [15] 0.861 | [16] 0.787 | [17] 0.794 | [18] 0.893 | [19] 0.883 | [20] 0.911 | [21] 0.907 | [22] 0.894 | [23] 0.861 | [24] 0.861 | [25] 0.7 | [27] 0.859 | [28] 0.884 | [29] 0.878 | [30] 0.913 | [32] 0.89 | [33] 0.864 | [35] 0.874 | [36] 0.835 | [37] 0.872 | [38] 0.861 | [39] 0.917 | [40] 0.893 | [41] 0.912 | [43] 0.878 | [44] 0.831 | [45] 0.836 | [46] 0.894 | [47] 0.844 | [48] 0.905 | [50] 0.885 | [52] 0.858 | [53] 0.9 | [54] 0.896 | [55] 0.811 | [56] 0.888 | [57] 0.84 | [58] 0.876 | [59] 0.91 | [60] 0.823 | [61] 0.909 | [62] 0.861 | [63] 0.803 | [64] 0.822 | [67] 0.902 | [68] 0.903 | [69] 0.882 | [70] 0.897
active: [8] 0.907 | [12] 0.898 | [14] 0.894 | [26] 0.152 | [31] 0.194 | [34] 0.898 | [42] 0.779 | [49] 0.898 | [51] 0.89 | [65] 0.899 | [66] 0.803 | [71] 0.878
